Assay [1] has as its system Plasmodium falciparum Sir2 (PF13_0152, Sir2A). The assay is described as follows: pfSir2 binders on small-molecule microarrays, primary screen, biochemical, small-molecule microarray, 635 nm fluorescence (AID 1098).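 Also: score merges spot fluorescence intensity with its signal-to-noise ratio.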 The conditions noted are these: small-molecule microarray binding, fluorescence 635 nm; higher = more signal.
Assay [2] is described as follows: small-molecule microarray binders of probe aDKK1, primary screen, biochemical, biotinylated probe, 635/667 nm fluorescence (AID 1099).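 Also: score merges 667nm spot fluorescence with signal to noise across triplicate slides; reference of the scale not given here.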 The conditions noted are these: higher = more signal.
Assay [3] can be described thus: small-molecule microarray binders of probe aCHRDL2, primary screen, biochemical, biotinylated probe, 635/667 nm fluorescence (AID 1100). The conditions noted are these: higher = more signal.
Assay [4] is described as follows: splicing luciferase reporter signal modulators, primary screen, spliceosome inhibition project, cell-based, HEK293, splice +/- reporter (AID 1101).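 Also: HEK293 cells carrying a splicing-competent luciferase reporter gene; test concentration not given here.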 Particulars: luminescence, 24 h, higher = more signal, called active from +8 up or from −8 down. In general terms: In a reporter assay the amount or activity of a reporter protein is the signal.
In assay [5] the target is Fibroblast growth factor 10 (Homo sapiens) (UniProt O15520). The assay is described as follows: FGF10 binders on small-molecule microarrays, primary screen, biochemical, small-molecule microarray, 635 nm fluorescence (AID 1102). Particulars: FGF10 binding, fluorescence 635 nm, higher = more signal.
Sequence of Fibroblast growth factor 10 (Homo sapiens) (O15520 whole entry, looked up): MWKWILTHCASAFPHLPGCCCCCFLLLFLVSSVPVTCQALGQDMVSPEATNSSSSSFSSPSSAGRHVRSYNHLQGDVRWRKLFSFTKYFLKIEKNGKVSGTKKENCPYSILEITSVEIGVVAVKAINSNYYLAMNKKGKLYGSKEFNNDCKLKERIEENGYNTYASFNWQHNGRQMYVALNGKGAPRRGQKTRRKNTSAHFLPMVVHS
Assay [6] has as its system glycogen synthase kinase-3 (GSK3A per assay name; protocol says GSK3B). In words: GSK3 binders on small-molecule microarrays, primary screen, biochemical, small-molecule microarray, 635 nm fluorescence, GSK3A (AID 1103). Also: the record names both GSK3A and GSK3B. Particulars: small-molecule microarray binding, fluorescence 635 nm; higher = more signal.
In assay [7] the target is Epidermal growth factor receptor (Homo sapiens) (UniProt P00533). The assay is described as follows: EGFR binders on small-molecule microarrays, primary screen, biochemical, small-molecule microarray, 635 nm fluorescence (AID 1104).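 Also: score merges 667 nm emission intensity with spot signal to noise over triplicate slides.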 Particulars: EGFR binding, higher = more signal.
Sequence of Epidermal growth factor receptor (Homo sapiens) (P00533 whole entry, looked up): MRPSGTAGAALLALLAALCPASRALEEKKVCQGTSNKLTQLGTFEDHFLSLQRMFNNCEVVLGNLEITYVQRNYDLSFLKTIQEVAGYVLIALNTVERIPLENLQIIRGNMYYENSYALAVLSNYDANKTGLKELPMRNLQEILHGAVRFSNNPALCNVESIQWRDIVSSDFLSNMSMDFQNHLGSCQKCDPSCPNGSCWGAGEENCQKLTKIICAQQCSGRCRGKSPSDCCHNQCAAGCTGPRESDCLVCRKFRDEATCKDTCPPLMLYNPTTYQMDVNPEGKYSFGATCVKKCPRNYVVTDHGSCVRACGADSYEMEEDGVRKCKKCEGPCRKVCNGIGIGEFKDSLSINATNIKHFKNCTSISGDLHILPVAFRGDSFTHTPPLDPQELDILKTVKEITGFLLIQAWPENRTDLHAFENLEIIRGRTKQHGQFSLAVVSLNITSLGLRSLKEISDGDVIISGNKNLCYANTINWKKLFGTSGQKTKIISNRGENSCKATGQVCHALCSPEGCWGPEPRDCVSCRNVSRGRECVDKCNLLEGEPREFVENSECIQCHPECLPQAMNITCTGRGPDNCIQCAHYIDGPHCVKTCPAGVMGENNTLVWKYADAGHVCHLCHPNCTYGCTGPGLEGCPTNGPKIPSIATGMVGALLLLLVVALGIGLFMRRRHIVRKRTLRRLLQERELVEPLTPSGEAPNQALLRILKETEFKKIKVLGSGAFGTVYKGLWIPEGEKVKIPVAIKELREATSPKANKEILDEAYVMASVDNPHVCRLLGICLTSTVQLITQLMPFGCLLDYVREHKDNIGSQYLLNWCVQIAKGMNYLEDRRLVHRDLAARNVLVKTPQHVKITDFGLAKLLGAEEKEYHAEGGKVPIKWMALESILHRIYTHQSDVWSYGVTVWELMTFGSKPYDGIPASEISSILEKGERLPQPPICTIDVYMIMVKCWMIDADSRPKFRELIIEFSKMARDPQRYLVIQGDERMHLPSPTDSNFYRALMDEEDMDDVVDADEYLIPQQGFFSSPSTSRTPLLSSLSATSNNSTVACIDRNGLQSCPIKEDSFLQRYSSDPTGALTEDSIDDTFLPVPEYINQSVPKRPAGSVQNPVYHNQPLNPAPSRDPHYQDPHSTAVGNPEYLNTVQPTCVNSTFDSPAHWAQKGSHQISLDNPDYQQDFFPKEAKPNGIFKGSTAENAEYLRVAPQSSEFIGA
Assay [8] deals with Follistatin-related protein 3 (Homo sapiens) (UniProt O95633). In words: FSTL3 binders on small-molecule microarrays, primary screen, biochemical, small-molecule microarray, 635 nm fluorescence (AID 1105).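 Also: score merges emission near 667 nm and signal to noise per printed spot across three slides.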 Particulars: FSTL3 binding, higher = more signal.
Sequence of Follistatin-related protein 3 (Homo sapiens) (O95633 whole entry, looked up): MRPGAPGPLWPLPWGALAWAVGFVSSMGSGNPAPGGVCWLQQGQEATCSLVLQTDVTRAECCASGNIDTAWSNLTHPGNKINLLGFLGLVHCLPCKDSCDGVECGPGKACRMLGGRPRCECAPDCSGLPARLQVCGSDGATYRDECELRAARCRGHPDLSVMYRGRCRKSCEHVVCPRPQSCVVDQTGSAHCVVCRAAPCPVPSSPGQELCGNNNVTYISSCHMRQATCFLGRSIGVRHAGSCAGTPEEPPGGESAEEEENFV
The target of assay [9] is Dickkopf-related protein 1 (Homo sapiens) (UniProt O94907). The assay is described as follows: DKK1 binders on small-molecule microarrays, primary screen, biochemical, small-molecule microarray, 635 nm fluorescence scan (AID 1106).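 Also: score merges emission near 667 nm with signal to noise over three replicate slides.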 Particulars: DKK1 binding, higher = more signal.
Sequence of Dickkopf-related protein 1 (Homo sapiens) (O94907 whole entry, looked up): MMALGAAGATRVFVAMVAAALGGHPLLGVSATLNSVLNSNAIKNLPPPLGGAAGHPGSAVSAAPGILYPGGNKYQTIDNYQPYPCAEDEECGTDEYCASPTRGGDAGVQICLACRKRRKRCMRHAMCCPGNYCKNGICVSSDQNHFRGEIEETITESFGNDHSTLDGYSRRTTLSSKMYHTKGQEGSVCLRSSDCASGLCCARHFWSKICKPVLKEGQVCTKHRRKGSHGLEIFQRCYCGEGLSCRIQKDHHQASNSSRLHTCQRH
In assay [10] the test system is Inhibin beta A chain (activin A). The assay is described as follows: INHBA (activin A) binders on microarrays, primary screen, biochemical, small-molecule microarray, 635 nm fluorescence scan (AID 1107).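 Also: mouse activin A protein probed at 4.33 µg/mL on printed slides; score merges bound-protein fluorescence near 667 nm with spot signal-to-noise.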 The conditions noted are these: small-molecule microarray binding, higher = more signal.

Calls of active or inactive are those of the source.

For `C=CCNC(=O)[C@@H]1[C@H]2C(=O)O[C@H](c3ccccc3)[C@H](c3ccccc3)N2[C@H](c2ccc(O)cc2)[C@@]12C(=O)Nc1ccc(C#CCCO)cc12`, the composite z-score in [1] is 1.84; in assay [2], -0.25; in assay [3], 0.216; in [5], -0.861; in assay [6], -1.07; in assay [7], -0.949. Moreover, the results for the composite z-score in assay [8], in [9] and in [10] were -0.459, 0.0119 and -0.348, respectively. Further, the z-score in [4] is -0.831 (inactive).

For `COCCOC(=O)N1C(=O)[C@@]2(c3ccccc31)[C@H](c1ccccc1OCCO)N1[C@H](c3ccccc3)[C@H](c3ccccc3)OC(=O)[C@H]1[C@@H]2C(=O)N1CCc2cc(OC)c(OC)cc2C1`, the composite z-score was determined as 1.1 in assay [1]; 0.153 in assay [2]; 0.49 in assay [3]; 0.658 in assay [5]; 1.28 in assay [6]; 0.261 in assay [7]. The composite z-score in assay [8] stood at 0.788; in [9], 0.424; in assay [10] it was 0.41. In [4], the z-score was -1.42 (inactive).

`CCOC(=O)C1=CCC(c2cccc(Cl)c2)O1` (stereo not given): the composite z-score was 0.355 in assay [1]; 0.14 in assay [2]; -0.0411 in assay [3]; 0.235 in assay [5]; 0.0617 in [6]; -0.62 in [7]. Further, the composite z-score in [8] was -0.275; in [9], -0.504; in assay [10] it was 0.154. The z-score in assay [4] was -1.29 (inactive).

With `CC1(C)[C@@H]2CC(C(O)C3C=CC4C(=O)N(c5ccccc5)C(=O)C4N3Nc3ccccc3F)=C[C@@H]1C2` (stereo not given in full), the composite z-score in assay [1] was determined as 1.4; in [2], 0.26; in [3] it was 0.471; in assay [5], 1.34; in [6] it was 1.31; in assay [7], 0.4. For the same molecule, the figures for the composite z-score in [8], in assay [9] and in assay [10] were 1.31, 0.122 and 0.603, respectively. For the same molecule, the z-score in [4] was -1.75 (inactive).

On to `COC(=O)[C@@]1(Cc2ccccc2)[C@H]2c3cc(C(=O)N4CCCC4)n(Cc4ccc(OC(F)(F)F)cc4)c3C[C@H]2CN1C(=O)c1ccccc1`, for which the composite z-score in assay [1] is 0.716; in assay [2] it was 1.34; in assay [3], 1.4; in assay [5], 0.872; in assay [6], 0.728; in assay [7] it was -0.357. Besides, the composite z-score is 0.685 in assay [8], -0.909 in assay [9] and 1.08 in assay [10]. The z-score in assay [4] is -0.286 (inactive).

As for `CN1C(=O)C2C=CC(C(O)C3CCCCC3)N(N(c3ccccc3)c3ccccc3)C2C1=O` (stereo not given), the composite z-score was -0.941 in assay [1]; 0.993 in assay [2]; 0.895 in assay [3]; 0.189 in assay [5]; -1.14 in [6]; -1.34 in [7]. The composite z-score in assay [8] was -1.14; in assay [9], -1.28; in assay [10], 1.48. For the same molecule, in [4], the z-score is 1.12 (inactive).

Consider `[N-]=[N+]=NCc1ccccc1[C@H]1OC(c2ccc(OCCCO)cc2)=N[C@@]1(Cc1ccccc1N=[N+]=[N-])C(=O)N1CCCCC1`, for which the composite z-score in assay [1] worked out at 1.31; in assay [2], 1.11; in [3] it was 1.06; in assay [5], 1.42; in assay [6], 1.29; in assay [7] it was 0.363. Also, the composite z-score in assay [8] was 1.25; in assay [9] it was 0.256; in [10], 1.23. In addition, the z-score in assay [4] was 0.532 (inactive).

As for `O=C1c2ccccc2C(=O)C2CC([C@H]3Oc4ccccc4S(=O)(=O)N4CCC[C@@H]34)=CCC12` (stereo not given in full), the composite z-score is -0.41 in [1]; -0.158 in assay [2]; -0.119 in assay [3]; 0.0804 in assay [5]; 0.301 in assay [6]; 0.153 in [7]. For the same molecule, the composite z-score is -0.26 in assay [8], 0.187 in assay [9] and 0.771 in assay [10]. In [4], the z-score is -0.279 (inactive).

Take `COC(=O)[C@@]1(Cc2ccccc2)[C@H]2c3cc(C(=O)N4CCCC4)n(Cc4ccccc4)c3C[C@H]2CN1C(=O)c1ccccc1`: the composite z-score in [1] worked out at 1.1; in [2] it was 0.854; in assay [3] it was 0.94; in assay [5], 1.12; in [6], 0.882; in assay [7], 0.0075. Also, the composite z-score in assay [8] is 0.96; in [9], -0.197; in assay [10], 0.675. The z-score in assay [4] is -2.8 (inactive).

As for `CCOC(=O)C[C@H]1[C@H](OC(=O)Cc2ccc3c(c2)OCO3)[C@@H](NC(=O)c2ccccc2)c2cc(OCCCO)ccc2N1C(=O)c1ccc2ccccc2n1`, the composite z-score was 0.347 in [1]; -0.0053 in [2]; -0.329 in [3]; 0.274 in assay [5]; 0.329 in assay [6]; 0.548 in [7]. Moreover, the values for the composite z-score in assay [8], in assay [9] and in [10] were 0.0676, 0.328 and 0.318, respectively. Moreover, the z-score in assay [4] is -2.44 (inactive).

As to `COC(=O)[C@@]1(Cc2ccc(OC)cc2)[C@H]2c3cc(C(=O)N(C)C)n(Cc4cc(C)n(C)n4)c3C[C@H]2CN1C(=O)c1ccccc1`, the composite z-score in [1] is 1.07; in assay [2], 0.383; in assay [3], 0.433; in [5], 1.43; in [6] it was 0.902; in [7] it was -0.232. The figures for the composite z-score in [8], in assay [9] and in assay [10] were -0.0771, -0.382 and 0.79, respectively. Further, the z-score in [4] is -1.03 (inactive).

Turning to `COc1ccccc1CN1C(=O)c2ccccc2[C@@]2(Cc3ccccc3N(C3CC3)C2=O)[C@@H]1c1ccc(CO)cc1`, the composite z-score was 0.76 in assay [1]; -0.0899 in [2]; 0.322 in assay [3]; -0.671 in assay [5]; -0.928 in assay [6]; -0.724 in assay [7]. Besides, the values for the composite z-score in [8], in assay [9] and in [10] were -0.279, -0.535 and 0.52, respectively. In addition, in assay [4], the z-score was 0.312 (inactive).

In the case of `COC(=O)c1ccc(OC)c(/C=C\CC(CCc2ccccc2)OC(C)=O)c1` (stereo not given), the composite z-score in [1] was -0.388; in [2], -0.493; in assay [3], -0.101; in assay [5], -0.614; in assay [6] it was -0.0629; in assay [7] it was -0.309. The composite z-score in assay [8] worked out at 0.21; in assay [9] it was 0.239; in assay [10], 1.53. The z-score in [4] is -0.101 (inactive).

As to `COC(=O)C(CC#Cc1ccc2c(c1)[C@]1(C(=O)N2)[C@H](c2ccc(O)cc2)N2[C@H](c3ccccc3)[C@H](c3ccccc3)OC(=O)[C@H]2[C@@H]1C(N)=O)C(=O)OC`, the composite z-score in [1] was -0.532; in [2], -0.207; in assay [3], 0.613; in assay [5] it was -1.48; in assay [6], -1.29; in assay [7], -0.856. The composite z-score is -1.89 in [8], -0.841 in [9] and -0.611 in assay [10]. Also, the z-score in assay [4] is -0.192 (inactive).
